Data published in the supplement of paper PMC10849652.
The full data set covers some 8,800 targets. This sample favours those with a hit. About 0.5% of all pairs of compound and target were hits. Unmarked numbers belong to inactive results.

Legend:
Experiment in all cases: log2 fold change, soluble protein after heating vs DMSO (PISA); higher = thermal stabilisation; K562 lysate, 10 uM; active = over 0.2 and 3.5 SD of the protein, either way, in both replicates (recomputed)
erlotinib = compound: C#Cc1cccc(Nc2ncnc3cc(OCCOC)c(OCCOC)cc23)c1 [erlotinib]
Outline: (§1)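 Dounce homogenisation of K562 pellets in PBS pH 7.4 with 1 mM MgCl2 produced a crude extract, used at 1 mg/mL protein. Exposure to 10 μM compound lasted 30 min, and aliquots were then heated for 3 min across 48°C-58°C, pooled and brought to 0.5% NP-40 at 4°C. The supernatant after 21,000xg for 90 min was quantified by TMTpro 16plex LC-MS/MS with channel sums equalised. Duplicate values are given as log-two fold change in thermal stability relative to solvent controls.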

[1] = compound: C/C(=N\NC(=O)C1=CC(=CC=C1)S(=O)(=O)N2CCOCC2)/C3=C(C=CC(=C3)Cl)O
Outline: as §1

[2] = compound: C1=CC(=CC=C1C2=NC3=C(N2)C=C(C=C3)C(=O)N)OC4=CC=C(C=C4)Cl
Outline: as §1

[3] = compound: C1=CC2=C(C=CC(=C2)/C=C\3/C(=O)NC(=NCC4=CC=CS4)S3)N=C1
Outline: as §1

[4] = compound: C1=CC2=NC=CN=C2C=C1/C=C/3\C(=O)NC(=O)S3
Outline: as §1

[5] = compound: C1=CC=C(C=C1)C2=NC(=C(N2)C3=CC=NC=C3)C4=CC(=C(C=C4)Cl)O
Outline: as §1

[6] = compound: C1=CC=C2C(=C1)C3=NNC4=CC=CC(=C43)C2=O
Outline: as §1

[7] = compound: C1CCN(C1)C(=O)NC2=CC=CC(=C2)NC3=NC=C(C(=N3)NCCC4=CN=CN4)Br
Outline: as §1

[8] = compound: C1CN(CCC1(CC2=CC=C(C=C2)Cl)N)C3=NC=NC4=C3C=CN4
Outline: as §1

IRAK-1-4 Inhibitor I = compound: C1COCCN1CCN2C3=CC=CC=C3N=C2NC(=O)C4=CC(=CC=C4)[N+](=O)[O-] [IRAK-1-4 Inhibitor I]
Outline: as §1

Chain of UniProt Q8WVK7 (Q8WVK7 whole entry, looked up): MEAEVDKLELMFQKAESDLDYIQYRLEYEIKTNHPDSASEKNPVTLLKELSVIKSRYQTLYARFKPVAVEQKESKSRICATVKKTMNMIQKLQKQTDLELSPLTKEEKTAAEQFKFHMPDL
Chain of UniProt Q8N196 (Q8N196 whole entry, looked up): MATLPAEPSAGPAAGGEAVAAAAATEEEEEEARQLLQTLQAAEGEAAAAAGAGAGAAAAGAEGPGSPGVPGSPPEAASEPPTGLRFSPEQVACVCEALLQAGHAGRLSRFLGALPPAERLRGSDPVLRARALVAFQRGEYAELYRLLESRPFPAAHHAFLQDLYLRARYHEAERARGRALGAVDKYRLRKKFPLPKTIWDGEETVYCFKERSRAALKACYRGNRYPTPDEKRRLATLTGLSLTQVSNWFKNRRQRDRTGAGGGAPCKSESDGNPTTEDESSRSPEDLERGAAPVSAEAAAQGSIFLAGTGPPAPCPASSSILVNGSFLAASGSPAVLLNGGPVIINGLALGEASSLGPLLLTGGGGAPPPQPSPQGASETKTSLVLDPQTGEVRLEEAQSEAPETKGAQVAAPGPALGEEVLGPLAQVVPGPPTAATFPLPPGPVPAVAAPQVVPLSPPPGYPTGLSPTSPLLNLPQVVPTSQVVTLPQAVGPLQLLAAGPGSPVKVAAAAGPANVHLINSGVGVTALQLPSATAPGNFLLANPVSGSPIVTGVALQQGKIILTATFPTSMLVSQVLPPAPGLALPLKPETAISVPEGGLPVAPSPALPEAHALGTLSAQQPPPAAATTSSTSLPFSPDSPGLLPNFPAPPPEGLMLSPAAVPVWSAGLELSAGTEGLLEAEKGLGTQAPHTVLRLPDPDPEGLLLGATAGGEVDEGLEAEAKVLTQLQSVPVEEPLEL
Chain of UniProt P51532 (P51532 whole entry, looked up): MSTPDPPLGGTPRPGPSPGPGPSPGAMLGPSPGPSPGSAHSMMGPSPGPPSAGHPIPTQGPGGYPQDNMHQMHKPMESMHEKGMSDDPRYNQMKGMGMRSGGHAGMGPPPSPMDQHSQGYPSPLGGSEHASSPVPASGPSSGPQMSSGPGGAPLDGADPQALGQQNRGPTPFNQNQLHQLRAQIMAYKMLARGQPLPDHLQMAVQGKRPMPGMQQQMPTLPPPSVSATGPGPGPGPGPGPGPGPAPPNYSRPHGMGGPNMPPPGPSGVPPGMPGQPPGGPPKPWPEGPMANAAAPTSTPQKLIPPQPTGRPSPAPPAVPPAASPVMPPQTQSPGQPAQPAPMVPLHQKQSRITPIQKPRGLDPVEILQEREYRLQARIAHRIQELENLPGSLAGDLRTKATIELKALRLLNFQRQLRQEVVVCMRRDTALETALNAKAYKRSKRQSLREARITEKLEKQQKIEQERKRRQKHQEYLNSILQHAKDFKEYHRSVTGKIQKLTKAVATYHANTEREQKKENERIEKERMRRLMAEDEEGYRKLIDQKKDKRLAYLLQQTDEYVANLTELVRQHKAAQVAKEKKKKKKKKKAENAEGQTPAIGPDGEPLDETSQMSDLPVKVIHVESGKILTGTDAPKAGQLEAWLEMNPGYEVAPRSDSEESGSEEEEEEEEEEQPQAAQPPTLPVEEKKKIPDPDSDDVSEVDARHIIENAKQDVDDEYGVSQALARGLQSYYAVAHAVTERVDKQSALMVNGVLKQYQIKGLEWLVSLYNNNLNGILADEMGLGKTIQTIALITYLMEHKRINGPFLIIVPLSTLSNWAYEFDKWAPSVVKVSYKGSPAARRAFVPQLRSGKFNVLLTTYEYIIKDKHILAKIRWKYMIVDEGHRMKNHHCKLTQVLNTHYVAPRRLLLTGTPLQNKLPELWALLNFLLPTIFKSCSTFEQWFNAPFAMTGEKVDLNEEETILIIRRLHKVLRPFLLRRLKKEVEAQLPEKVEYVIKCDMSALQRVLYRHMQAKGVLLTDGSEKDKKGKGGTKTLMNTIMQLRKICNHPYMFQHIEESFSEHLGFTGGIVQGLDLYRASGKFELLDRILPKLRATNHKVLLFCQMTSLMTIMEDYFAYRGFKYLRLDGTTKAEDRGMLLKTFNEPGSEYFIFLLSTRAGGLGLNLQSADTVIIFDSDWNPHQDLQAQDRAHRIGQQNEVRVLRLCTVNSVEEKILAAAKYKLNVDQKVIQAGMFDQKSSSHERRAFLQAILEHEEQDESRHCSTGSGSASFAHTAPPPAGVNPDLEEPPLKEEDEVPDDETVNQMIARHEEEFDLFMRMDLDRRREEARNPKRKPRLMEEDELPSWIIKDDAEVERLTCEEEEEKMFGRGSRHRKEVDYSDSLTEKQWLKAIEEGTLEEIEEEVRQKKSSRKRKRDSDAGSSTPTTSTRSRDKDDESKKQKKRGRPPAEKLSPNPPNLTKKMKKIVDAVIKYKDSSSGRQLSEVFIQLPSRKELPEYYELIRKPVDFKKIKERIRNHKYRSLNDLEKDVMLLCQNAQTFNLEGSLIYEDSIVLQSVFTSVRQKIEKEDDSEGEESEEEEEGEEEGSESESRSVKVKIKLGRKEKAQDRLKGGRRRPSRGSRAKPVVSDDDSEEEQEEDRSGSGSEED
Chain of UniProt P08047 (P08047 whole entry, looked up): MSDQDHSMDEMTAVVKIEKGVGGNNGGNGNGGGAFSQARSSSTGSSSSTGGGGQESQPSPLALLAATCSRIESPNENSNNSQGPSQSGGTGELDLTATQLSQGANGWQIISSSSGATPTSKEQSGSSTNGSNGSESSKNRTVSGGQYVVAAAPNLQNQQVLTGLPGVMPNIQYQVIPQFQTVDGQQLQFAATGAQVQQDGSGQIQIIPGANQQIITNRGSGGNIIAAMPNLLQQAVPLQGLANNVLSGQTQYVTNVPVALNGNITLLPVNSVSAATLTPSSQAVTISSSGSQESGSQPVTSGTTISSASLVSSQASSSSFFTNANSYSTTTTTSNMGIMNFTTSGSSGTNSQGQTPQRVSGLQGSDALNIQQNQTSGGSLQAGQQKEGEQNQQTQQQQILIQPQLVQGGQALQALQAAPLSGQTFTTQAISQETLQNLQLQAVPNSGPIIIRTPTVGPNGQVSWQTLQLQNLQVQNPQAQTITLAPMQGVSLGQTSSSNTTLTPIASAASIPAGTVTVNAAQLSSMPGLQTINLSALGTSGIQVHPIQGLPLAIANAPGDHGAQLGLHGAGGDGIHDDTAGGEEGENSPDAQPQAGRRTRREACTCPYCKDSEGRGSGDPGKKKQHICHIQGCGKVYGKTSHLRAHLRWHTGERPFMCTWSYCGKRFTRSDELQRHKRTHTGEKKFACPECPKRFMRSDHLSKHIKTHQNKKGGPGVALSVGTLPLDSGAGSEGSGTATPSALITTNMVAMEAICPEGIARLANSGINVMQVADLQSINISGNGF
Chain of UniProt Q53T94 (Q53T94 whole entry, looked up): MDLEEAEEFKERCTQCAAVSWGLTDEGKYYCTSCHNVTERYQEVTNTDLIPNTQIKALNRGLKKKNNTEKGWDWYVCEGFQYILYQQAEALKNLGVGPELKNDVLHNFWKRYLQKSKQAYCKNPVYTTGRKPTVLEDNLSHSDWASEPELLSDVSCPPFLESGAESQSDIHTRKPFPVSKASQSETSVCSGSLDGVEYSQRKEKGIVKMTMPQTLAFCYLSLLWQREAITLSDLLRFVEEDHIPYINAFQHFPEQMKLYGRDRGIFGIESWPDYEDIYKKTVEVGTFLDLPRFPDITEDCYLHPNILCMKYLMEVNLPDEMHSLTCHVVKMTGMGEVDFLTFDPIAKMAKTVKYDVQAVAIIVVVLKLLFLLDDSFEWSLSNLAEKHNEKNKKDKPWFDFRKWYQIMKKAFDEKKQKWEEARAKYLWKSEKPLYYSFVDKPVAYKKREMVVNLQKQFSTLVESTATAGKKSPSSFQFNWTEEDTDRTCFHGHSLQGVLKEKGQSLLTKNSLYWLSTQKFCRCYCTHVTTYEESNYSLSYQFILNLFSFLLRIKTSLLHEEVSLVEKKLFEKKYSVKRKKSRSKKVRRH
Chain of UniProt Q96CQ1 (Q96CQ1 whole entry, looked up): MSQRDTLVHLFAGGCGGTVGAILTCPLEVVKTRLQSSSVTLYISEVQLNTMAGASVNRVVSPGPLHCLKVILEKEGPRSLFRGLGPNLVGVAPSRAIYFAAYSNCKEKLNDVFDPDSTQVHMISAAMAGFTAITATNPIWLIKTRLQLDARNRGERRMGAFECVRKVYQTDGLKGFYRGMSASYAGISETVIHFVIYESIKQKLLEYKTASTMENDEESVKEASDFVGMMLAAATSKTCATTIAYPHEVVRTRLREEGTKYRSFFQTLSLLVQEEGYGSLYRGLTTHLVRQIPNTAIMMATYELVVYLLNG
Chain of UniProt Q15464 (Q15464 whole entry, looked up): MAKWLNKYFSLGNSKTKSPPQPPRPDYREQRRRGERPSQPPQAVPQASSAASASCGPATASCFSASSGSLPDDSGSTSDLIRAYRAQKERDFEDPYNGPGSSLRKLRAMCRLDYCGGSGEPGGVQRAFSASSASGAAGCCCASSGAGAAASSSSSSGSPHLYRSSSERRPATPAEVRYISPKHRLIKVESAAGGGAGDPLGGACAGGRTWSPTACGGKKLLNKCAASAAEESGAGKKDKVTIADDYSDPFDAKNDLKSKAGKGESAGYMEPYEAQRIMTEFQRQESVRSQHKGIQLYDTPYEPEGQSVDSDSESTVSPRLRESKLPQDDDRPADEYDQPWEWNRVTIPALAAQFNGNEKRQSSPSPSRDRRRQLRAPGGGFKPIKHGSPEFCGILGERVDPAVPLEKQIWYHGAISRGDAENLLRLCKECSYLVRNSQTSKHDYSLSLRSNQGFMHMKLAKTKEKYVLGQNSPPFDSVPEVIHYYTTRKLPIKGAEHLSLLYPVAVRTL
Chain of UniProt B2RUZ4 (B2RUZ4 whole entry, looked up): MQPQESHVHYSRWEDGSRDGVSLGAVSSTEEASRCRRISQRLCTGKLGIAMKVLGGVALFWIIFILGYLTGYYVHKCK
Chain of UniProt Q96EX1 (Q96EX1 whole entry, looked up): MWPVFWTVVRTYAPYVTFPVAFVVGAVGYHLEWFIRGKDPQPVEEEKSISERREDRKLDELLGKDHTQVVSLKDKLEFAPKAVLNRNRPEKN

Row | Target | log2 fold change (erlotinib) | log2 fold change [1] | log2 fold change [2] | log2 fold change [3] | log2 fold change [4] | log2 fold change [5] | log2 fold change [6] | log2 fold change [7] | log2 fold change [8] | log2 fold change (IRAK-1-4 Inhibitor I)
1 | SMIM12 (UniProt Q96EX1) | 0.048 | -0.105 | -0.024 | -0.042 | -0.026 | 0.024 | -0.009 | 0.075 | 0.008 | -0.009
2 | SKA2 (UniProt Q8WVK7) | -0.006 | -0.058 | 0.014 | -0.011 | -0.042 | 0.001 | -0.081 | -0.006 | -0.019 | -0.056
3 | SMTN isoform 6 (UniProt P53814) | -0.033 | 0.081 | -0.01 | 0.035 | 0.006 | 0.021 | 0.005 | -0.018 | 0.015 | 0.058
4 | SP1 (UniProt P08047) | -0.012 | -0.04 | 0.053 | 0.093 | -0.047 | 0.007 | 0.04 | 0.004 | 0.013 | 0.034
5 | SRM (UniProt P19623) | -0.006 | 0.039 | 0.017 | -0.001 | 0.014 | 0.004 | -0.003 | 0.017 | 0.027 | 0.007
6 | SQLE (UniProt Q14534) | -0.025 | 0.056 | 0.019 | -0.03 | -0.028 | 0.007 | 0.074 | -0.019 | -0.084 | 0.023
7 | SLC30A6 isoform 2 (UniProt Q6NXT4) | -0.014 | 0.031 | -0.012 | -0.08 | 0.069 | 0.008 | -0.212 | -0.005 | -0.059 | 0
8 | SH3GL1 (UniProt Q99961) | -0.009 | 0.016 | -0.022 | -0.004 | -0.008 | 0.001 | -0.003 | -0.027 | 0.006 | -0.017
9 | STK38L (UniProt Q9Y2H1) | -0.001 |  | -0.163 |  |  | 0.113 |  | -0.027 | 0.11 | 0.011
10 | STAU1 isoform 3 (UniProt O95793) | -0.006 |  | -0.016 |  | -0.103 |  |  |  |  | 
11 | STAR (UniProt P49675) | 0.207 | 0.01 | -0.192 | -0.029 |  | 0.042 | -0.058 | -0.125 | -0.035 | -0.031
12 | SIX5 (UniProt Q8N196) | -0.062 |  | -0.05 |  | -0.046 | -0.034 |  |  |  | -0.141
13 | SLC22A18 (UniProt Q96BI1) | -0.008 | 0.043 | -0.018 | 0.049 | -0.147 |  | -0.03 | -0.062 | 0.004 | 
14 | TARDBP (UniProt K7EN94) |  | 0.293 |  | -0.12 |  |  | -0.12 | 0.001 | -0.19 | 
15 | SNAPC2 (UniProt Q13487) | 0.131 |  | 0.022 |  | -0.21 | 0.087 |  |  |  | -0.166
16 | SZT2 (UniProt Q5T011) | 0.043 |  | -0.089 |  | 0.134 | -0.013 |  | -0.004 | 0.016 | 0.014
17 | STK17B (UniProt O94768) | -0.041 |  | -0.341 |  |  | -0.022 |  |  |  | -0.065
18 | TAF11 (UniProt Q15544) |  | 0.174 |  | -0.144 |  | -0.04 | 0.124 | -0.242 | 0.071 | 0.051
19 | SPAG1 (UniProt Q07617) |  | -0.045 |  | -0.089 | 1.01 (active) | -0.034 | -0.063 |  |  | 0.042
20 | SKP2 (UniProt Q13309) | 0.06 | -0.053 | -0.063 | 0.027 |  | -0.023 | -0.029 | -0.027 | 0.044 | -0.002
21 | TAOK2 (UniProt Q9UL54) |  | 0.006 |  | -0.034 | 0.072 | -0.031 | 0.729 (active) | 0.038 | 0.058 | 0.072

Row | Target | log2 fold change (erlotinib) | log2 fold change [1] | log2 fold change [2] | log2 fold change [3] | log2 fold change [4] | log2 fold change [5] | log2 fold change [6] | log2 fold change [7] | log2 fold change [8] | log2 fold change (IRAK-1-4 Inhibitor I)
22 | SRC isoform 2 (UniProt P12931) | -0.073 |  | 0.028 |  | 0.102 | -0.063 |  | -0.018 | -0.069 | 0.034
23 | SMPD2 (UniProt O60906) | -1.38 (active) |  | -0.551 |  |  | -0.112 |  | -0.024 | 0.022 | 0.065
24 | SURF2 (UniProt Q15527) |  | 0.087 |  | -0.019 | 0.02 | -0.004 | 0.022 | 0.051 | 0.074 | 0.035
25 | SMARCA4 isoform 4 (UniProt P51532) | 0.052 |  | 0.178 |  |  | 0.127 |  | 0.112 | -0.076 | -0.101
26 | SLCO4A1 (UniProt Q96BD0) |  |  |  |  | 0.08 |  |  |  |  | 
27 | SIN3B (UniProt O75182) |  | -0.167 |  | -0.018 |  |  | 0.046 | -0.071 | 0.132 | 
28 | SNRPD2 (UniProt K7EJB5) | -0.076 | 0 | -0.036 | -0.106 |  | -0.12 | 0.055 | 0.088 | 0.037 | -0.03
29 | SLC41A1 (UniProt Q8IVJ1) | 0.176 |  | -0.042 |  |  | 0.018 |  | 0.024 | -0.014 | -0.008
30 | SLC40A1 (UniProt Q9NP59) | 0.188 | -0.035 | 0.233 | 0.042 |  | -0.052 | -0.122 | -0.015 | 0.05 | 0.048
31 | TAF1B (UniProt Q53T94) |  | -0.283 |  | -0.123 | -0.001 | 0.024 | 0.013 | 0.345 | 0.123 | -0.061
32 | SLC39A13 (UniProt Q96H72) | 0.344 |  | 0.063 |  |  | -0.252 |  |  |  | -0.025
33 | SPA17 (UniProt Q15506) |  | -0.047 |  | 0.01 | -0.033 | -0.018 | -0.106 | -0.076 | -0.029 | 0
34 | SHB (UniProt Q15464) | 0.003 |  | 0.033 |  |  | -0.014 |  |  |  | -0.067
35 | SLC12A6 isoform 2 (UniProt Q9UHW9) | 0.013 |  | 0 |  |  | -0.019 |  | -0.139 | -0.049 | 0.089
36 | STK26 isoform 3 (UniProt Q9P289) |  |  |  |  |  |  |  | 0.272 | -0.045 | 
37 | SMIM1 (UniProt B2RUZ4) | 0.172 |  | -0.145 |  | -0.114 | 0.063 |  | 0.086 | -0.016 | -0.214
38 | SLC25A36 (UniProt Q96CQ1) | -0.021 | 0.024 | 0.08 | -0.129 |  | 0.041 | 0.027 | -0.027 | -0.026 | 0.038
39 | SLC35A3 isoform 2 (UniProt Q9Y2D2) | -0.036 | 0.057 | 0.077 | 0.001 |  | -0.166 | -0.006 | -0.036 | -0.002 | 0.164
40 | SMC4 (UniProt C9JJ64) |  |  |  |  | -0.013 |  |  |  |  | 
41 | SNAP23 isoform 2 (UniProt O00161) | 0.042 | -0.019 | 0.27 | -0.006 |  | -0.071 | -0.117 | 0.104 | -0.08 | 0.057
